Screening results (PubChem)
DAX1 inh-1: inhibitors of DAX1 repression of SF-1 activated StAR promoter. 1.1% of 370,000 active. HEK293T StAR-luciferase reporter, SF-1/DAX-1 repression relief. AID 652010. inhibition, % at 6.8 µM;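 active means inhibition above the mean over all tested compounds plus 3 SD, cut at about 3.6% in these data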;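 further: 0% = DAX-1 cells with DMSO and 100% = cells lacking DAX-1 with DMSO; higher inhibition means more luminescence from relief of DAX-1 repression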
ssDAF-12 act: S. stercoralis DAF-12 activation, primary screen. HEK293 ssDAF-12/GRIP1 lit1-tk-luc reporter, luminescence; % of 3 µM dafachronic acid response. activation, % at 6.8 µM. 1% of 370,000 active;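 active means activation above the mean over all tested compounds plus 3 SD, cut at about 0.9% in these data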;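 further: 0% = DMSO-only wells and 100% = 3 µM delta7-dafachronic acid wells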
DAX1 inh-2: inhibits human nuclear receptor DAX1. HEK293 Gal4-DAX1 luciferase reporter, luminescence. inhibition, % at 6.75 µM. 0.99% of 340,000 active. AID 504766;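 active means inhibition above the mean over all tested compounds plus 3 SD, cut at about 4.2% in these data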;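 further: 0% = DAX1-transfected cells with DMSO and 100% = empty-vector control cells with DMSO; inhibition shows as a rise in luminescence from relieved DAX1 repression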
hgDAF12 agonist: activates the H. glycines DAF-12 receptor ligand-binding domain. HEK293 GAL4-hgDAF12 UAS-luciferase reporter, agonist luminescence; normalized to butyrate control. activation, % at 6.8 µM. 1.8% of 370,000 active. AID 687014;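 active means activation above a cutoff set at the mean of all screened compounds plus 3 SD, cut at about 10% in these data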;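 further: 0% = DMSO wells and 100% = sodium butyrate wells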
AHR activator: activators of human aryl hydrocarbon receptor. activation, % at 5 µM. 2.5% of 320,000 active. AHR-responsive luciferase reporter cells, luminescence; in the data active means activation above about 47%;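 further: 0% = vehicle wells and 100% = reference agonist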
Target sequence (P35869 whole entry, looked up): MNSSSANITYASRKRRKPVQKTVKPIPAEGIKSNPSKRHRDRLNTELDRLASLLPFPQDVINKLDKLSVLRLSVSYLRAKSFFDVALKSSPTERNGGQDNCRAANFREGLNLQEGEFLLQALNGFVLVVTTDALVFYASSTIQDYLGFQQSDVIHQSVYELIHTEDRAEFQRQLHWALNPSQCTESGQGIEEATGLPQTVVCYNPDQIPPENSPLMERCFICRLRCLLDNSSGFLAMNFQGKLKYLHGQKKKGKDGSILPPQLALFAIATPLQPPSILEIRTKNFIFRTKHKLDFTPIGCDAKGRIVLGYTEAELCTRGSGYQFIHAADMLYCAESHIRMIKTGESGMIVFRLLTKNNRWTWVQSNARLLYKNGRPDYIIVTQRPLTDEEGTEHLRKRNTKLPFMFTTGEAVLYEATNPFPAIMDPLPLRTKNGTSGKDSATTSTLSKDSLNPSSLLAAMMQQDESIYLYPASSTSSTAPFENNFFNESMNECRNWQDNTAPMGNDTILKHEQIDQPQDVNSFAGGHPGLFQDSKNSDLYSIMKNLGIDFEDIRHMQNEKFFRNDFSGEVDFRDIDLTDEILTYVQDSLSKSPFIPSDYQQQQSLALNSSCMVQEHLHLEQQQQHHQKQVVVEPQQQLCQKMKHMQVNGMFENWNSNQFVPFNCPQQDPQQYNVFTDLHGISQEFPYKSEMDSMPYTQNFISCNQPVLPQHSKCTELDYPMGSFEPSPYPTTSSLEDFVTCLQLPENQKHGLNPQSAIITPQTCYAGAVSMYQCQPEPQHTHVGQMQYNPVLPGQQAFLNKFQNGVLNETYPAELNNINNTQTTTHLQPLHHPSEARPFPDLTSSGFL
hcDAF12 agonist: activates DAF-12 receptor from parasite H. contortus. HEK293 hcDAF-12 lit1-tk-luc reporter, luminescence; 0% DMSO, 100% Δ7-dafachronic acid. activation, % at 6.8 µM. 1.4% of 370,000 active. AID 652067;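 active means activation above the mean of all tested compounds plus 3 SD, cut at about 5.5% in these data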;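 further: 100% = response to 3 µM Δ7-dafachronic acid high control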
Active calls of the source: *; / = not tested or not shown. Compounds with a hit are over-represented: about 5.7% of the library has one in this group of screens.

SMILES	DAX1 inh-1	ssDAF-12 act	DAX1 inh-2	hgDAF12 agonist	AHR activator	hcDAF12 agonist
Cc1cc(C)cc(NC(=S)/N=C(\N)Nc2nc(C)c3ccccc3n2)c1	-1	-2	-2	1	21	-2
CCOC(=O)c1c(C)[nH]c(C)c1C(=O)CSc1nc2ccccc2n1CC	-1	-2	-2	-3	29	-4
CN(C)C(=O)c1ccc(NC(=O)CSc2nnc(-c3ccc4c(c3)OCO4)o2)cc1	0	-1	3	0	/	-1
COc1ccc(-c2cc(C(=O)N/N=C/c3ccc4c(c3)OCO4)c3ccccc3n2)c(OC)c1	-2	-2	-2	-8	49*	-4
C=CCn1c(SCC(=O)Nc2ccc(N3CCOCC3)cc2)nnc1-c1ccncc1	0	-1	-1	2	20	-2
CC(C)c1ccc(/C=N/NC(=O)c2c(Cl)cnn2C)cc1	3	0	-1	13*	12	1
COc1cc(=O)[nH]c(SC(C)C(=O)Nc2nc3c(s2)CCCC3)n1 (centres undefined)	0	-1	0	2	0	1
Cc1ccc(NC(=O)CN(C)C(=O)c2cc3c(s2)CCCCC3)cc1	1	-1	0	0	2	-1
O=C(CSc1nnc(-c2cccnc2)n1-c1ccccc1)Nc1ccccc1	0	-1	-2	12*	0	-2
O=C(NCc1ccc(Cl)cc1)C1CCN(S(=O)(=O)c2ccc(N3CCCC3=O)cc2)CC1	-7	-1	-1	-2	1	-4
O=C(Nc1cccc(-c2cn3cccnc3n2)c1)c1ccc(Br)o1	-1	-2	-1	2	72*	0
CCOCCCNC(=S)N(CCCN(C)C)Cc1cc2cc3c(cc2[nH]c1=O)OCCO3	1	-1	4.7*	1	4	-2
O=C(Nc1ccc2c(c1)OCO2)N1CCOCC1	-1	0	0	-1	44	0
CCN(CC)C(=O)c1ccc2c(c1[N+](=O)[O-])C(=O)c1ccccc1C2=O	/	/	/	/	78*	/
O=C(NCCCn1ccnc1)c1noc2c1CCCC2	0	-1	1	2	48*	0
O=C(O)C1CC=CCC1C(=O)Nc1ccccc1C(=O)N1CCN(c2ccc(F)cc2)CC1 (centres undefined)	0	-1	1	-3	-1	0
O=C1/C(=C/c2ccco2)CCc2ccccc21	1	-1	1	9	5	6.2*
Cc1cc(NC(=O)C(=O)NCc2cccc(Cl)c2)no1	0	-1	5.5*	2	-1	-2
O=C(N[C@@H](Cc1ccccc1)C(=O)CCl)OCc1ccccc1	-5	-3	-4	-9	1	-4
O=C(NCc1cc2ccccc2[nH]1)c1ccccc1F	0	-1	1	6	48*	2
COc1cc2c(c(OC)c1OC)-c1ccc(N(C)CC(OC)OC)c(=O)cc1[C@@H](NC(C)=O)CC2	0	0	-1	-3	-1	1
O=C(Nc1nc(-c2ccccc2)cs1)C1COc2ccccc2O1 (centres undefined)	0	-1	0	3	-1	-1
CCOc1ccccc1NC=C1C(=O)OC(C)(C)OC1=O	0	-2	0	1	-2	1
COc1cccc(NC(=O)c2ccccc2F)c1	2	-1	2	11*	-2	3
COC(=O)c1c(-c2ccc(N(C)C)cc2)sc2ccc(OC)cc12	-2	-3	-3	-10	7	-6
SMILES	DAX1 inh-1	ssDAF-12 act	DAX1 inh-2	hgDAF12 agonist	AHR activator	hcDAF12 agonist
O=C(CCC(=O)Nc1ccccc1)NNC(=O)c1cccs1	0	-1	0	-1	3	-1
CCCCN(CCCC)CCNC(=O)c1cn(CC)c2ccc(S(=O)(=O)N3CCCC3)cc2c1=O	4.5*	-1	1	2	-1	1
COc1ccc(C(=O)Nc2ccccc2C(N)=O)cc1	2	0	0	13*	9	0
CN1CCN(S(=O)(=O)c2cccc(C(=O)Nc3sc4c(c3-c3nc5ccccc5[nH]3)CCCC4)c2)CC1	0	0	-1	6	32	6.1*
COc1ccc(C2NCCc3c2[nH]c2ccccc32)cc1CSc1nc2ccccc2s1 (centres undefined)	1	1	0	2	17	5.7*
O=C(CCS(=O)(=O)c1ccccc1)N(CCCN1CCOCC1)c1nc2c(F)cccc2s1	1	-1	-1	2	6	1
COc1ccccc1NC(=O)c1oc2ccc(C)cc2c1C	0	0	1	6	60*	4
CCCOc1ccc(C(=O)Nc2ccccc2[N+](=O)[O-])cc1	1	0	1	13*	0	4
Cc1ccc(C)c2c1cc(C)c1nnc(SCc3ccccn3)n12	-1	-1	1	-2	3	-3
CCc1ccn2cc(-c3ccc4c(c3)OCO4)nc2c1	0	-2	/	-3	-9	1
Cc1ccc(CN2C3=NCCCN3c3ccccc32)cc1	-1	-1	-1	-2	5	-1
CC1=NOC(=O)/C1=C/c1ccc2c(c1)OCO2	0	-2	-1	0	5	-2
c1ccc(Nc2ccc3c4c(cccc24)CC3)cc1	1	-1	1	1	6	4
CCC(=O)c1ccc(Oc2nc3c(c(=O)n(C)c(=O)n3C)n2CC)cc1	0	-2	-1	2	61*	0
CCc1n[nH]c(=S)n1/N=C/c1ccc2c(c1)OCO2	0	-1	4.8*	0	17	-1
COc1ccccc1NC(=O)COC(=O)c1ccccc1OCC(=O)Nc1ccc(SC(F)F)cc1	0	-1	-1	-3	-3	-3
O=C(/C=C/c1c(Cl)nc2ccccn12)N1CCN(c2ccccc2F)CC1	0	-1	0	-1	-1	-1
CCOc1ccc2[nH]c3c(N4CCC5(CC4)OCCO5)ncnc3c2c1	-1	-2	/	-3	71*	-2
O=C(Nc1ccc(F)c(Cl)c1)Nc1csc2ccccc12	0	-1	2	3	73*	3
COc1ccc(/C=N/n2c(=S)n(C)c3ccccc32)cc1OC	0	-1	0	0	7	-1
COc1ccc(N(CC(=O)Nc2cccc(C)c2)S(=O)(=O)c2c(C)noc2C)cc1	-1	-1	1	3	10	-3
Cn1c(=O)n(/N=C/c2ccccc2)c2ccccc21	0	0	-1	1	62*	5
O=C(NCc1n[nH]c(=S)n1-c1ccc(Cl)c(Cl)c1)c1ccc(S(=O)(=O)N2CCCCC2)cc1	1	-2	1	1	0	-1
CCC(Sc1nc2ccsc2c(=O)n1Cc1ccc(C(=O)O)cc1)C(=O)Nc1cccc(OC)c1 (centres undefined)	1	-2	0	0	/	0
